From PubChem BioAssay (NCI)
Compounds without any hit were thinned out: in the full panel of roughly 83,000, 20% have a hit.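 Percent growth is the endpoint: 0 to 100 indicates growth inhibition (40 means 60% inhibition), 0 means no net growth, and negative values indicate cell death.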 A number with no mark means an inactive call. Calls of active or inactive are those of the source. The calls were made as follows: active = growth percent below 10; inactive = the rest.

system: MDA-MB-468 breast; assay: NCI-60 one-dose screen, 48 h (100 = growth as untreated, 0 = no growth, -100 = all killed); conditions: 10 µM unless noted

How did the growth turn out when CC(C)(C)c1cc(C(=O)Nc2ccccc2C(=O)NCCN)cc(C(C)(C)C)c1 was run?
Its growth is -76.7% (active).

Which growth does the source give for O=C(Nc1cnc(Nc2ccc(N3CCOCC3)nc2)nc1Oc1ccc(C(F)(F)F)cc1)c1ccncc1 here?
The growth was 103%.

O=C(O)c1cn(C2CC2)c2cc(N3CCN(C(=O)C[n+]4ccccc4)CC3)c(F)cc2c1=O was tested. Which growth did it give?
The growth was 107%.
